Source: PubChem BioAssay (several laboratories)
CYP2C19 inhib: human CYP2C19 inhibition; CYP2C19 Supersomes, luciferin-H EGE luminescence, 30 min; inhibition, % at 5 µM; actives 21% (n = 96,000);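 active means CYP2C19 inhibition above a set limit at 5 µM in the primary screen, cut at about 50% in these data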
E-sel TNF inh: TNF alpha driven E-selectin expression inhibition. HUVEC TNFa-induced E-selectin immunofluorescence, high content. inhibition, % at 2 µM. actives 0.71% (n = 120,000). AID 1246;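 active means inhibition above the batch mean plus 3 SD, and confirmed as a hit on visual image review, cut at about 43% in these data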
CYP2C9 inh: inhibitors of human CYP2C9 | P11712 | CYP2C9 Supersomes, luciferin-H conversion, luminescence | inhibition, % at 5 µM | actives 20% (n = 96,000);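 active means blocking of liver enzyme CYP2C9 beyond about 50% at 5 µM, limit read from the data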
Target sequence (P11712 whole entry, looked up): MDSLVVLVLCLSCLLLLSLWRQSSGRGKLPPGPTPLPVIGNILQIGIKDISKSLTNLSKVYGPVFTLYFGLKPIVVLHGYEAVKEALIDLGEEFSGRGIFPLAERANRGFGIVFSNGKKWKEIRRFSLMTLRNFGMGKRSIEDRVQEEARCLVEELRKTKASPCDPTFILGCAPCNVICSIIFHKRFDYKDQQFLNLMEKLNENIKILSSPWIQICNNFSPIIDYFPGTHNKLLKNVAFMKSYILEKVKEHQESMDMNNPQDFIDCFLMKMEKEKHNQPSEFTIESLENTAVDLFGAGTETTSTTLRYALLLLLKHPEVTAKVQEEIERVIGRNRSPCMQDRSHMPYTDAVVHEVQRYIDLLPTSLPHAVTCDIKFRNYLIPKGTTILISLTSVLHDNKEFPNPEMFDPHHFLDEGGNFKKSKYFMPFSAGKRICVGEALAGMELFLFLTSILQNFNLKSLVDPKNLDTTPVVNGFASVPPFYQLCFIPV
CYP2C9 act: activators of human CYP2C9; recombinant CYP2C9, luciferin-H conversion, luminescence; stronger effect = higher value; factor 1 = untreated enzyme, 0 = blocked; activation factor at 5 µM; actives 1.4% (n = 96,000);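 active means activation factor of 2 or more for CYP2C9 at a 5 µM dose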
F-actin modifier: alters cytoskeleton assembly in HUVEC cells | HUVEC TNFa F-actin phalloidin imaging, high content | inhibition, % at 2 µM | actives 0.18% (n = 91,000) | AID 836;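 active means inhibition above the batch mean plus 3 SD and confirmed as a hit by visual image inspection, cut at about 30% in these data, passing the limit was not always enough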
CYP2C19 act: cytochrome P450 2C19 (human) activation; activation factor at 5 µM; recombinant CYP2C19, luciferin-H EGE luminescence; stronger effect = higher value; 0 = fully inhibited enzyme, 1 = untreated enzyme; 96,000 tested, under 10 active; P33261;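 active means activation factor of at least 2 at 5 µM in the primary screen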
Numbers stand for hits; - = inactive; . = not tested or not shown. This is a sample that favours compounds with a hit; in the whole collection about 22% have one here.

SMILES	CYP2C19 inhib	E-sel TNF inh	CYP2C9 inh	CYP2C9 act	F-actin modifier	CYP2C19 act
CC(C)CN(C(=O)COC(=O)Cn1cnc2ccccc2c1=O)C1CCS(=O)(=O)C1 (stereo not given)	-	-	-	-	-	-
Cc1cc(N2CCC(C(=O)NC3CC3)CC2)nc(-c2ccccc2)n1	-	.	-	-	-	-
O=C(c1ccc(CS(=O)(=O)c2ccc(Br)cc2)o1)N1CCN(C2CCCCC2)CC1	-	-	78	-	-	-
COc1ccc(N2C(=O)C3C4C=CC(C4)C3C2=O)nn1 (stereo not given)	-	-	-	-	-	-
O=C(COC(=O)c1ccc(S(=O)(=O)N2CCCC2)cc1)Nc1ccc(N2CCOCC2)cc1	.	-	.	.	.	.
COc1ccc(S(=O)(=O)Nc2ccc(S(=O)(=O)Nc3nc(C)cc(C)n3)cc2)cc1OC	-	-	-	-	-	-
CC1CC(C)(C)N(C(=O)CSc2ccc(-c3ccc(F)cc3)nn2)c2ccccc21 (stereo not given)	-	-	58	-	-	-
O=C(O)CCC(=O)N1CCN(c2cccc(Cl)c2)CC1	-	-	-	-	-	-
CCCOC(=O)C1C2C=CC(C2)C1C(=O)OCC(=O)c1ccccc1 (stereo not given)	91	-	75	-	-	-
O=C(Nc1ccc2ccccc2c1)C(c1ccccc1)C1CCCC1 (stereo not given)	.	-	.	.	.	.
COc1ccc(-n2nnnc2-c2ccccc2)cc1	76	-	-	-	-	-
COc1ccc(NCCNc2ccc(OC)cc2)cc1	56	-	-	-	-	-
COc1ccc(N(CC(=O)NC2CCCCC2)C(=O)CNC(=O)c2ccco2)cc1OC	.	-	.	.	-	.
Cc1cc2ccccn2c1C(C[N+](=O)[O-])c1ccc(N(C)C)cc1 (stereo not given)	.	-	.	.	.	.
CCOc1ccccc1N(CC(=O)Nc1ccc2c(c1)OCO2)S(C)(=O)=O	-	.	-	-	-	-
COc1cccc(/C=C/C(=O)OCC(=O)Nc2ccc(Cl)c(S(=O)(=O)N(C)C)c2)c1	.	69.0	.	.	.	.
CO/N=C(/CS(=O)Cc1ccccc1Cl)c1ccc(Cl)cc1Cl (stereo not given)	83	-	-	-	-	-
COc1ccc2[nH]c(=O)c(CN(CCc3cccc(C)c3)C(C)=O)cc2c1	86	-	63	-	-	-
CC(C)=CC(=O)OCC(=O)Nc1ncc(Cl)c(C)c1Cl	-	.	-	-	-	-
O=C1c2cccnc2C(Nc2ccccc2Br)N1Cc1ccco1 (stereo not given)	.	-	.	.	.	.
COc1cc(Cl)c(S(=O)(=O)NCCN2CCOCC2)cc1Cl	82	-	-	2	-	-
COc1ccc(Nc2ncnc3nc[nH]c23)cc1OC	-	-	-	-	.	-
COc1cc([C@H]2[C@@H]3CCCC[C@]3(O)CCN2Cc2ccccc2F)ccc1O	83	-	-	-	-	-
CC1CCc2nc(NC(=O)CSc3nc4ccccc4o3)sc2C1 (stereo not given)	-	-	-	-	-	-
Cc1ccc(NC(=O)/C(=C/c2ccncc2)NC(=O)c2ccccc2)cc1	.	-	.	.	.	.
SMILES	CYP2C19 inhib	E-sel TNF inh	CYP2C9 inh	CYP2C9 act	F-actin modifier	CYP2C19 act
COC(=O)C1CCN(C(=O)c2cc3ccccc3oc2=O)CC1	56	-	-	2.2	-	-
CCN(CC)C(=O)c1ccc2c(c1)N(Cc1ccccc1)C(=O)CS2=O (stereo not given)	-	-	-	-	.	-
COc1ccc(C(NC(N)=O)c2ccccc2)cc1 (stereo not given)	-	.	-	-	-	-
CC(=O)Nc1ccc(NC(=O)C(C)O/N=C/c2cccc([N+](=O)[O-])c2)cc1 (stereo not given)	-	-	60.1	-	-	-
O=c1cc(-c2ccccc2)n(S(=O)(=O)c2ccc3ccccc3c2)o1	.	-	.	.	-	.
CCN=C(NCC)SC1CC(=O)N(c2cccc(OCC)c2)C1=O (stereo not given)	76	.	-	2.1	-	-
O=C1Nc2ccc([N+](=O)[O-])cc2OC1CCN1CCCC1 (stereo not given)	.	-	.	.	.	.
Cc1ccc(N(Cc2cc3cc(C)ccc3[nH]c2=O)C(=O)c2cccs2)cc1	.	-	.	.	.	.
O=c1oc2cc(O)ccc2c2ccccc12	-	-	-	2.2	-	-
C=CCn1c(C)cc(C(=O)CSc2ccc(NC(C)=O)cc2)c1C	91	-	-	-	.	-
CCCc1nc(SCC(=O)Nc2cc(C)on2)c2c(=O)n(C)c(=O)n(C)c2n1	-	.	-	-	-	-
CCc1nnc(NC(=O)c2ccc(-c3ccc(F)cc3)o2)s1	.	-	.	.	.	.
CCN(CC)C(c1ccc(C)cc1)c1nnnn1C1CCCCC1 (stereo not given)	95.0	-	77.8	-	-	-
Cc1nc2sc(C(c3ccccc3)N3CCN(c4ccccc4F)CC3)c(O)n2n1 (stereo not given)	66	-	-	-	-	-
Cc1cc(C)c(C)c(S(=O)(=O)N2CCNCC2)c1C	.	-	.	.	.	.
CC(=O)c1cc2c(cc1NC(=O)CN1CCC(Cc3ccccc3)CC1)OCO2	71	-	87	-	-	-
Cc1cc(C)c(C2=NOC3C4CCC(C4)C23)c(C)c1 (stereo not given)	.	-	.	.	.	.
C=CCOC(=O)C1=C(C)Nc2ncnn2C1c1cccs1 (stereo not given)	-	-	-	-	-	-
COCCCNc1nc2c(c(=O)[nH]c(=O)n2C)n1CCCc1ccccc1	70	-	-	-	-	-
O=C(CCS(=O)(=O)c1ccccc1)NCCS(=O)(=O)c1ccccc1	.	-	.	.	.	.
Cc1ccc(C(NC(N)=O)c2ccccc2)cc1 (stereo not given)	97.0	-	62.7	-	-	-
Cc1cc(C(F)F)n2ncc(C(=O)NCc3ccccc3)c2n1	60	-	-	-	-	-
Cc1ccc(C)c(NC(=O)CCC(=O)NNC(=O)C(c2ccccc2)c2ccccc2)c1	-	-	-	-	-	-
COc1cccc(N(CC(=O)Nc2ccc3c(c2)OCO3)S(=O)(=O)c2ccccc2)c1	-	-	71	-	-	-
O=C(CC(c1ccco1)C1CCCCC1=O)c1ccco1 (stereo not given)	53	-	55	-	-	-
SMILES	CYP2C19 inhib	E-sel TNF inh	CYP2C9 inh	CYP2C9 act	F-actin modifier	CYP2C19 act
CCOc1ccc2[nH]c(=O)c(CN(CCO)C(=O)c3ccccc3F)cc2c1	-	-	-	-	-	-
CCOC(=O)CSc1nnc2n1C(C)(C)Cc1ccccc1-2	.	-	.	.	-	.
COc1ccccc1N1CCN(C(=O)c2ccc3nc[nH]c3c2)CC1	.	-	.	.	.	.
CCOc1cc(S(=O)(=O)N2CCN(CC)CC2)ccc1Cl	65	-	-	2.3	-	-
CCOC(=O)CSc1nc(-c2ccccc2)cc(C(F)(F)F)n1	.	-	.	.	-	.
O=C1CC(c2ccco2)CC(O)=C1C=Nc1cc(Cl)ccc1O (stereo not given)	-	.	73	-	-	-
CCOC(=O)c1[nH]c2ccc(OC)cc2c1C	-	-	-	-	-	-
COc1ccc(CCNC(=O)COc2ccc(S(=O)(=O)N3CCOCC3)cc2)cc1OC	-	-	50	-	-	-
COCCCn1c(SCC(=O)Nc2ccc(NC(=O)c3ccco3)c(OC)c2)nc2ccccc2c1=O	.	-	.	.	-	.
